What all share (assay): DAPPL (digital affinity profiling via proximity ligation, sequencing); 10 mM Tris-HCl pH 7.5, 50 mM NaCl, 1 mM DTT, 4% glycerol, room temperature, 30 min; GST-TFs on glutathione beads, 16-mer random dsDNA library, 0.1% formaldehyde crosslink after washing; high values mean tight binding
Conditions in all cases: protein: recombinant; tags: N-terminal GST; dsDNA, one strand shown

The target in one assay is T1, ELK1 (Homo sapiens, UniProt P19419 1-428).
T1 sequence: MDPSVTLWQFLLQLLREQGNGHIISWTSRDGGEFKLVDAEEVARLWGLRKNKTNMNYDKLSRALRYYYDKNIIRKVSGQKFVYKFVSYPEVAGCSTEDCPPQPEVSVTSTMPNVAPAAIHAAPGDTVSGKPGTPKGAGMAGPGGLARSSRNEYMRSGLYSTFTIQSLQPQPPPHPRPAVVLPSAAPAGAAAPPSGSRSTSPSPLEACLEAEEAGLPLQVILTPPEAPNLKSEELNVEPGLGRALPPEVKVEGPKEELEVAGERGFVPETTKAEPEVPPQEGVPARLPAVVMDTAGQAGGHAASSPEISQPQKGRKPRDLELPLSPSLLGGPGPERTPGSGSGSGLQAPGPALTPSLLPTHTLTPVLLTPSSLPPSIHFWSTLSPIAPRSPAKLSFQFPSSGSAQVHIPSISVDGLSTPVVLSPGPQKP
The essentials:
(§1)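 Binding signal is given per hexamer as its read frequency for a factor divided by its frequency in the tag-only sample. GST-fused human transcription factors were expressed in yeast, captured on glutathione beads, barcoded with DNA and pooled with that sample, then incubated with 200 nmole of a 16-mer random double-stranded DNA library in Tris/NaCl/DTT/glycerol buffer for 30 min at room temperature. The pools were then washed, crosslinked, proximity-ligated, amplified by PCR and sequenced on an Illumina NextSeq500.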

Another assay addresses T2, EHF (Homo sapiens, UniProt Q9NZC4 1-300).
T2 sequence: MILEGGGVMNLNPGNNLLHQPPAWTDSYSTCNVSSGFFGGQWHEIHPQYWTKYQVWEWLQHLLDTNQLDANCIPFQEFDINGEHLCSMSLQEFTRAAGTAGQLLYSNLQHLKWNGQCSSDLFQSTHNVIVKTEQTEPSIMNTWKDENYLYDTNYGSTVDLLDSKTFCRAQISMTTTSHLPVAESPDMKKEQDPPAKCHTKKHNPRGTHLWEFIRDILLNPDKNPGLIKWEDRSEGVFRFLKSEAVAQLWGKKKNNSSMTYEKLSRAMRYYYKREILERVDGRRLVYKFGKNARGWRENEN
The essentials: as §1

The target in a further assay is T3, SPIC (Homo sapiens, UniProt Q8N5J4 1-248).
T3 sequence: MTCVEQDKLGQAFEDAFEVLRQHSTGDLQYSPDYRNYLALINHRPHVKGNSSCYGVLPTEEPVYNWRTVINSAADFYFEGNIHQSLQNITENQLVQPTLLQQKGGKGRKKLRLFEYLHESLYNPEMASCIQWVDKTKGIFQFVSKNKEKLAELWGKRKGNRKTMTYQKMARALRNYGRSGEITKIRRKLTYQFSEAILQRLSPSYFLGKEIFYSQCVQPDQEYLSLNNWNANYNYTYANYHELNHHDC
The method, boiled down: as §1

The target of another assay is T4, ELK4 (Homo sapiens, UniProt P28324-2 1-405).
T4 sequence: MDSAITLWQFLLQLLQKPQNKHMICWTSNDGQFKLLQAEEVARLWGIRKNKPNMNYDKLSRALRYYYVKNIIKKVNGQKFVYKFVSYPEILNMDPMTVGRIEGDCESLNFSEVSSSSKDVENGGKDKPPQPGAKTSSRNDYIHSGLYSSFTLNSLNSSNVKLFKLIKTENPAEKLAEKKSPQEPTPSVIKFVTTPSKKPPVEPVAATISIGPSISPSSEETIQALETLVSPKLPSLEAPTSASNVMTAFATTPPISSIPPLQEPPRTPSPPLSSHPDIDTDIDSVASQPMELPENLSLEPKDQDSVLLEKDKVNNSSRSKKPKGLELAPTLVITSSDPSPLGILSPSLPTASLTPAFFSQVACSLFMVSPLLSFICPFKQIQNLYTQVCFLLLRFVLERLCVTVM
The method, boiled down: as §1

Another assay has as its target T5, ELF3 (Homo sapiens, UniProt P78545 1-371).
T5 sequence: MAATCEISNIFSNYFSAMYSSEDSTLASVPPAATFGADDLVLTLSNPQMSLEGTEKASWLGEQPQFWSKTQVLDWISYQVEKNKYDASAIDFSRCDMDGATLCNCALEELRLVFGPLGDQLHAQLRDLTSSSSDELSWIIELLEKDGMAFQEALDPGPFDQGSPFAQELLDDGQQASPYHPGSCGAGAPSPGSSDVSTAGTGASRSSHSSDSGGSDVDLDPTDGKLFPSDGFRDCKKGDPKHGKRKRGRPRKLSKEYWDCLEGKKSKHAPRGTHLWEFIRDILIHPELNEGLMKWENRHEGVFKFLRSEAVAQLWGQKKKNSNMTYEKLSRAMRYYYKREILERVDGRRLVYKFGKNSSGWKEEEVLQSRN
The method, boiled down: as §1

In the next assay the target is T6, GABPA (Homo sapiens, UniProt Q06546 1-454).
T6 sequence: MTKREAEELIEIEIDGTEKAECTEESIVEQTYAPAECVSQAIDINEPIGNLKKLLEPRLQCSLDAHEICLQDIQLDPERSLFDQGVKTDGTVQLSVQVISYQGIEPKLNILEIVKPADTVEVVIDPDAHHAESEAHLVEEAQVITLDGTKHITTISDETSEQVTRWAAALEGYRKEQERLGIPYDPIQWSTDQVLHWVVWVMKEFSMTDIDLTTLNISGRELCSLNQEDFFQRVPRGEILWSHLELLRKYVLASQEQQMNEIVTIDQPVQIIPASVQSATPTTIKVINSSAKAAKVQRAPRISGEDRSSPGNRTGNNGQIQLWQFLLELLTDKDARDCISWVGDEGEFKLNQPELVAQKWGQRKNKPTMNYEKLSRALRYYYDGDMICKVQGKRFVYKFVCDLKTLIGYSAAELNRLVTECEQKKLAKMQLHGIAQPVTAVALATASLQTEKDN
The method, boiled down:
as §1

In a further assay the target is T7, ERG (Homo sapiens, UniProt P11308 1-479).
T7 sequence: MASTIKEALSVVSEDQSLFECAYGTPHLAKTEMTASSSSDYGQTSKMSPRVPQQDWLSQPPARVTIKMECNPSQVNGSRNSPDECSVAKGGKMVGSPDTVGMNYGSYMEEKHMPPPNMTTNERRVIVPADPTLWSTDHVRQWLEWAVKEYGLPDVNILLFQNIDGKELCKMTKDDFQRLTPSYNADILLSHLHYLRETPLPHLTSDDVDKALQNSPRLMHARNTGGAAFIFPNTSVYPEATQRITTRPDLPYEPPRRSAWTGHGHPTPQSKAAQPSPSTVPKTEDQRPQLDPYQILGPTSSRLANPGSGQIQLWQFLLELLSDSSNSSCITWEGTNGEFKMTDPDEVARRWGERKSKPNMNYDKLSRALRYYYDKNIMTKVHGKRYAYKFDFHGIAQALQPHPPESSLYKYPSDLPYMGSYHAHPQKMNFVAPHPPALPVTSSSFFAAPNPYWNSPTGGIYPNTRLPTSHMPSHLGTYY
The essentials:
as §1

The next assay addresses ELF1 (Homo sapiens, UniProt P32519 1-619). The method, boiled down:
as §1

The next assay concerns the target SPI1 (Homo sapiens, UniProt P17947 1-270). The essentials:
as §1

In another assay the target is SPIB (Homo sapiens, UniProt Q01892 1-262). The method, boiled down:
as §1

The next assay concerns the target T8, ELK3 (Homo sapiens, UniProt P41970 1-407).
T8 sequence: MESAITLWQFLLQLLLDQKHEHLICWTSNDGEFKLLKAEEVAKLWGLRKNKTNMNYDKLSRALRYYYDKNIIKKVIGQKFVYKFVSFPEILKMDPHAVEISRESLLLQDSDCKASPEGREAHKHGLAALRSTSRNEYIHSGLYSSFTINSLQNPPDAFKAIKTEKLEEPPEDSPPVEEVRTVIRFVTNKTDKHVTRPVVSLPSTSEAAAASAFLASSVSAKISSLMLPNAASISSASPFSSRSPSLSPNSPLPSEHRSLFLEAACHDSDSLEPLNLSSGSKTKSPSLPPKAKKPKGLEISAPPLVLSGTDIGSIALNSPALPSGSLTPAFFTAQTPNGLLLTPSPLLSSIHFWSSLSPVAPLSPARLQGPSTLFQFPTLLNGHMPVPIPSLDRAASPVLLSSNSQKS
The method, boiled down:
as §1

A further assay deals with T9, FEV (Homo sapiens, UniProt Q99581 1-238).
T9 sequence: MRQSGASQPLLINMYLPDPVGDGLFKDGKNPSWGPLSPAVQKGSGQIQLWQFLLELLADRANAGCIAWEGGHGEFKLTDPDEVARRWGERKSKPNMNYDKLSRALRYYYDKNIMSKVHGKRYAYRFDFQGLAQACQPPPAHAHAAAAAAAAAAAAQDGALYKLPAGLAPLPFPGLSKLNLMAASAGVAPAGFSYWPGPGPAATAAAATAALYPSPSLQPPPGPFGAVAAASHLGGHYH
The essentials:
as §1

Another assay deals with ELF4 (Homo sapiens, UniProt Q99607 1-663). The method, boiled down:
as §1

Another assay concerns the target T10, ETS2 (Homo sapiens, UniProt P15036 1-469).
T10 sequence: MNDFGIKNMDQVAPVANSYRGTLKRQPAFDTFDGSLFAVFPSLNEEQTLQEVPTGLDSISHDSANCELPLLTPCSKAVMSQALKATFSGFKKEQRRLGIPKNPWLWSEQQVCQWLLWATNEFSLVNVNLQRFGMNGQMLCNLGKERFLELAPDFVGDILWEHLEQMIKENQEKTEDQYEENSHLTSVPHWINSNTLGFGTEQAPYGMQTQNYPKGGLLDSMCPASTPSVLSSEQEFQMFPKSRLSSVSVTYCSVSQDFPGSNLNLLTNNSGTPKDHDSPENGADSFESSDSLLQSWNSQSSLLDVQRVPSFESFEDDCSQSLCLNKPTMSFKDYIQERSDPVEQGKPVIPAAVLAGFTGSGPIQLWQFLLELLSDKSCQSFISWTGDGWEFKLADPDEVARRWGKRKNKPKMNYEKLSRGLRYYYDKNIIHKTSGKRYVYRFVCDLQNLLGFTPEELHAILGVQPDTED
The method, boiled down: as §1

The next assay has as its target T11, ETV7 (Homo sapiens, UniProt Q9Y603 1-341).
T11 sequence: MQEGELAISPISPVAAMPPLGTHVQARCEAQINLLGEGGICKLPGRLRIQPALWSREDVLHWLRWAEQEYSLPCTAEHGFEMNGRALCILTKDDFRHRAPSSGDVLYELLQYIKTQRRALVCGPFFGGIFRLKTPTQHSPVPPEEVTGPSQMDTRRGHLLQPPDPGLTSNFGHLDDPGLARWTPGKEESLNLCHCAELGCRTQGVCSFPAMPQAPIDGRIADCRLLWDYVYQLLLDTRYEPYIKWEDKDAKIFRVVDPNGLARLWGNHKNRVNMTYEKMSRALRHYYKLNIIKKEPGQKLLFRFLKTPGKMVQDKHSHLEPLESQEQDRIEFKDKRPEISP
The essentials: as §1

Another assay concerns the target ETV6 (Homo sapiens, UniProt P41212 1-452). The method, boiled down:
as §1

Sequence of ELF4 (Q99607 whole entry): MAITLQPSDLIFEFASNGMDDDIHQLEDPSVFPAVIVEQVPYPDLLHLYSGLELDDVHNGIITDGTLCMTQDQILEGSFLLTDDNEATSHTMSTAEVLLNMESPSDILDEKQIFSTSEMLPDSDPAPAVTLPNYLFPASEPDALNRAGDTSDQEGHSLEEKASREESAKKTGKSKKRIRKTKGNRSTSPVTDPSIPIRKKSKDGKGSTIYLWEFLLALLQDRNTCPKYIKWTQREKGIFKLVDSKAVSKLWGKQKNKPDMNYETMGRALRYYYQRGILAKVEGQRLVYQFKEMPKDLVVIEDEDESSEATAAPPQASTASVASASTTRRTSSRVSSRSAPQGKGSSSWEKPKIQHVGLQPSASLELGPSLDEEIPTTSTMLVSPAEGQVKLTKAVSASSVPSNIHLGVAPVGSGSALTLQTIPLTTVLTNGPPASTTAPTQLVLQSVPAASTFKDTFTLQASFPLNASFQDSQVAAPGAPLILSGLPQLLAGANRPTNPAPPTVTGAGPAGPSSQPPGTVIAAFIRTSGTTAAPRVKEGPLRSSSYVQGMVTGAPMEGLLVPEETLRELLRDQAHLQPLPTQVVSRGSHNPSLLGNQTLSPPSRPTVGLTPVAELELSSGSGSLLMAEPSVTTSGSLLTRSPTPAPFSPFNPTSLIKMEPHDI
Sequence of SPIB (Q01892 whole entry): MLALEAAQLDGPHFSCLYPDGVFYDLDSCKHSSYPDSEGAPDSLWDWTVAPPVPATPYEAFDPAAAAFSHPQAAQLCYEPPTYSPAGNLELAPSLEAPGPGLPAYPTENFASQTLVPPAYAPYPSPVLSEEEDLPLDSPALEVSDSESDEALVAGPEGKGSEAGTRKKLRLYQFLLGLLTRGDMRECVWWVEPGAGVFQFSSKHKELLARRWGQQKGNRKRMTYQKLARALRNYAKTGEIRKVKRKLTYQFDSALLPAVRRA
Sequence of ELF1 (P32519 whole entry): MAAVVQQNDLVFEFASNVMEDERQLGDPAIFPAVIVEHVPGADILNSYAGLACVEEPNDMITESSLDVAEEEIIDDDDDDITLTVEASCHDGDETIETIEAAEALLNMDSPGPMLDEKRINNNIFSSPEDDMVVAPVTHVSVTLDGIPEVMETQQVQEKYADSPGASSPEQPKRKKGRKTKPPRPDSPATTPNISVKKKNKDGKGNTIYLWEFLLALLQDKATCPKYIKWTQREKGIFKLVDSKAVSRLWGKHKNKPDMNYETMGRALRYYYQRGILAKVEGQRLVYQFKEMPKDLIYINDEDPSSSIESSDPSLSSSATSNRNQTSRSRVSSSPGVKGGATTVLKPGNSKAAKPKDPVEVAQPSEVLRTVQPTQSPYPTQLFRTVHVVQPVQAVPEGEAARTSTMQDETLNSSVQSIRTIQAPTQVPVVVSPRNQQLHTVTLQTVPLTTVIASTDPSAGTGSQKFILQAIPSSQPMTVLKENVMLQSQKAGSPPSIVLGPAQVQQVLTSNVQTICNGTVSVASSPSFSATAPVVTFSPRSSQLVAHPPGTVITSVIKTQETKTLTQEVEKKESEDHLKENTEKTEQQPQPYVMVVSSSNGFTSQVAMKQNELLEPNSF
Sequence of ETV6 (P41212 whole entry): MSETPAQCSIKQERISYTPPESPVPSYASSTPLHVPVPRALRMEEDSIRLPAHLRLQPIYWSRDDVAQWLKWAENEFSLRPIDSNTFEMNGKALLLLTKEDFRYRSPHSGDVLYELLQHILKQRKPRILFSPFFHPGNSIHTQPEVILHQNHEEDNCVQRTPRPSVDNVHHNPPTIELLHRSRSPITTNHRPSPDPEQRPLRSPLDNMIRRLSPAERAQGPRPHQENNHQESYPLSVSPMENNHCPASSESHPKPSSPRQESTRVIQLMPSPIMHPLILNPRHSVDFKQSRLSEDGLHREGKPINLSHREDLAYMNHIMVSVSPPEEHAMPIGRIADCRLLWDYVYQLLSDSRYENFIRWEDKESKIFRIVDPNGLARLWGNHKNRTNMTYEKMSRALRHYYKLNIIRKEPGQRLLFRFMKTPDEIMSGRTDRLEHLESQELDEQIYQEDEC

As for TGGTGA, the binding signal in the assay with ELK1 is 1.04 fold enrichment (6-mer frequency, TF over GST control); in the assay with EHF, 1.09 fold enrichment (6-mer frequency, TF over GST control); in the assay with SPIC, 1.02 fold enrichment (6-mer frequency, TF over GST control); with ELK4, 1.04 fold enrichment (6-mer frequency, TF over GST control); with ELF3, 1.03 fold enrichment (6-mer frequency, TF over GST control).

Turning to AGGGCC, the binding signal is 1.02 fold enrichment (6-mer frequency, TF over GST control) with SPIC and 1.1 fold enrichment (6-mer frequency, TF over GST control) with ELK4.

As to GTGGCC, the binding signal in the assay with GABPA is 1.06 fold enrichment (6-mer frequency, TF over GST control); with ERG it was 1.1 fold enrichment (6-mer frequency, TF over GST control); with ELF1 it was 1.05 fold enrichment (6-mer frequency, TF over GST control); in the assay with SPI1, 1.2 fold enrichment (6-mer frequency, TF over GST control); with SPIB it was 1.2 fold enrichment (6-mer frequency, TF over GST control); with ELK3, 1.22 fold enrichment (6-mer frequency, TF over GST control). Moreover, the binding signal is 1.14 fold enrichment (6-mer frequency, TF over GST control) in the assay with FEV; 1.02 fold enrichment (6-mer frequency, TF over GST control) with SPIC; 1.02 fold enrichment (6-mer frequency, TF over GST control) with ELF4; 1.03 fold enrichment (6-mer frequency, TF over GST control) with ELK4; 1.09 fold enrichment (6-mer frequency, TF over GST control) with ELF3; 1.01 fold enrichment (6-mer frequency, TF over GST control) in the assay with ETS2. Besides, the binding signal was 1.01 fold enrichment (6-mer frequency, TF over GST control) with ETV7 and 1.1 fold enrichment (6-mer frequency, TF over GST control) with ETV6.

The values are drawn from PMC7862700, “An all-to-all approach to the identification of sequence-specific readers for epigenetic DNA modifications on cytosine”.
